Bioassay records (PubChem BioAssay)
FBW7 activator – FBW7 E3 ligase activators, primary screen, biochemical, AlphaScreen, human. AlphaScreen FBW7–phospho-cyclin E peptide binding, activator screen. normalized activity (activation), % at 26.1 µM. 650,000 compounds, 0.13% hits. AID 1259310, 2017; in the data active = normalized activity above about 1.9%;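 also: purified mutant Fbw7 with reduced substrate affinity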
GPR151 ag – activators of human GPR151, primary screen, cell-based, PathHunter beta-arrestin, luminescence. G-protein coupled receptor 151 (Homo sapiens), Q8TDV0. PathHunter beta-arrestin GPR151 cells. activation, % at 11.2 µM. 650,000 compounds, 1% hits; in the data active = activation above about 4.9%;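 also: 0% = median of compound wells and 100% = cells with positive control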
TEAD-YAP inh – TEAD-YAP interaction inhibition, primary screen, TEAD-YAP interaction inhibitor project, luminescence, HEK-TIYL cells. TEAD-Gal4/YAP UAS-luciferase luminescence. inhibition, % at 9.12 µM. 640,000 compounds, 1.4% hits; in the data active = inhibition above about 32%;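 also: 0% = median of test compound wells and 100% = reference inhibitor wells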
MITF primary – MITF inhibitors, primary screen, biochemical, AlphaScreen, human. AlphaScreen MITF homodimerization, bead proximity signal. inhibition, % at 2.6 µM. 650,000 compounds, 0.91% hits. Microphthalmia-associated transcription factor (Homo sapiens), O75030; in the data active = inhibition above about 50%;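 also: 0% = vehicle wells with protein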
GPR151 confirm – GPR151 activators, triplicate retest, confirmation, cell-based, PathHunter beta-arrestin, luminescence; shares compounds with GPR151 ag; GPR151 PathHunter beta-arrestin cells, 90 min; % of EA-reagent control over plate median; activation, % at 11.2 µM; 6,700 tested, under 10 active;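 active = mean percent activation across replicates above the confirmation screen cutoff of 4.91%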
GPR119 ag – GPR119 activators in beta-arrestin cells, counter-screen for GPR151 activator project, cell-based, PathHunter beta-arrestin, luminescence, triplicate. shares compounds with GPR151 ag. 90 min; 0 = compound-well median, 100 = enzyme-acceptor control. activation, % at 11.2 µM. 6,700 compounds, 0.3% hits. AID 1508611, 2020;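 active = mean percent activation in the counterscreen above 29.09%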;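 also: counterscreen on off-target GPR119 to flag nonselective hits from the GPR151 activator screen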
Target sequence (Q8TDV5 whole entry, looked up): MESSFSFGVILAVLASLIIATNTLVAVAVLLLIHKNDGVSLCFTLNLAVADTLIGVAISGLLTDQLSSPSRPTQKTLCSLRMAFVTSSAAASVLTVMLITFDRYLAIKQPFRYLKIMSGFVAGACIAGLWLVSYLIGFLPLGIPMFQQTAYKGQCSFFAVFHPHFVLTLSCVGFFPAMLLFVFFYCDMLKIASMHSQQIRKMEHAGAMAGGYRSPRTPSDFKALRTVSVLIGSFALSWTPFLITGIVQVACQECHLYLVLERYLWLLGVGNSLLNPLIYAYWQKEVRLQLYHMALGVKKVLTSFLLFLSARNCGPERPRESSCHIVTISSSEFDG
* hit, by the source's call; · = no result given. Sampled rows, rich in hits. Any-hit rate of the full collection: about 3.4%.

SMILES | FBW7 activator | GPR151 ag | TEAD-YAP inh | MITF primary | GPR151 confirm | GPR119 ag
COc1ccc(-n2nc(C(=O)NCC(=O)NCCCN3CCN(c4cccc(Cl)c4)CC3)c3ccccc3c2=O)cc1OC | 0.1 | 4.9* | 16.6 | 20.2 | -0.3 | -0.4
CC1(C)CC(=O)C(C(C2=C(O)CC(C)(C)CC2=O)c2ccccc2O)C(=O)C1 (centres undefined) | 0.4 | 0.0 | -4.2 | 8.5 | · | ·
CN1CSC2=C(C#N)C(c3ccccc3Cl)CC(=O)N2C1 (centres undefined) | 0.2 | 0.0 | -11.0 | 6.4 | · | ·
CCN(CC)c1c(-c2ccccc2)c2cc(Br)ccc2[nH]c1=O | 0.1 | 5.9* | 16.9 | 9.2 | -0.1 | 6.7
CC(C)OCCCNC(=O)c1cc2c(Cl)nc3ccccc3c2s1 | -0.1 | 0.1 | -5.0 | 22.4 | · | ·
COc1cccc(C(=O)Nc2cc(C(C)(C)C)ccc2C(C)=O)c1 | 0.6 | 5.2* | 5.7 | 15.5 | 0.0 | -8.6
Nc1ccc2nc(-c3ccc([N+](=O)[O-])cc3)[nH]c2c1 | 0.1 | -4.7 | -13.2 | 3.1 | · | ·
CCOc1ccccc1Nc1nncc(=O)[nH]1 | -0.1 | -0.1 | 11.2 | -2.9 | · | ·
Cc1ccc(-c2cc(C(=O)N/N=C/c3cccc(Br)c3)n[nH]2)o1 | -0.2 | 7.5* | 11.3 | 7.9 | 1.0 | -5.5
Cc1nc2ccc(N=Cc3ccc(N(C)C)cc3)cc2s1 | -0.2 | 2.0 | -0.2 | 4.2 | · | ·
C=CCn1c(CNC(=O)c2ccco2)nnc1SCC(=O)Nc1cccc(F)c1 | 0.0 | 7.3* | 2.2 | 2.6 | 1.3 | 0.5
Fc1ccc(C2=NC3(CCCCC3)NC2=S)cc1 | 0.0 | 2.8 | -0.3 | -7.9 | · | ·
Clc1ccc(CSc2nnnn2-c2ccccc2)cc1 | 0.2 | -1.4 | -5.5 | 9.4 | · | ·
COC(=O)c1ccc(OCC(O)CN2CCN(c3ccccc3OC)CC2)cc1 (centres undefined) | 0.1 | 10.7* | 19.7 | -7.9 | 0.3 | 1.7
COc1ccccc1C1(NC(=O)CCn2cccn2)CCCC1 | 0.1 | 1.9 | 4.6 | 14.9 | · | ·
O=C(NCC1CCCN1S(=O)(=O)c1ccccc1)C(=O)NC1CCCCC1 (centres undefined) | 0.0 | 21.5* | -6.7 | -9.1 | 0.2 | -7.0
O=C(c1ccco1)N1CCC(c2nc3c(nnn3Cc3ccccc3Cl)c(=O)[nH]2)CC1 | 0.7 | 5.7* | 8.5 | 5.0 | 1.3 | 13.1
CCOC(=O)C(C)Sc1nnc(NC(=O)c2c(F)cccc2Cl)s1 (centres undefined) | -0.2 | 5.0* | 1.7 | 0.5 | -0.1 | 4.0
Nc1cccc(-c2nc(NCc3cccc(C(F)(F)F)c3)c3ncn(-c4ccccc4)c3n2)c1 | 0.1 | -1.5 | 0.5 | 2.6 | · | ·
Cc1cccc(N(CC(=O)NCc2ccc(F)cc2)C(=O)CCC(=O)Nc2ccccn2)c1 | -0.1 | 0.5 | -6.6 | 15.7 | · | ·
COc1ccccc1C(=O)Nc1ccc(I)cc1Cl | -0.1 | 7.2* | -20.1 | -22.5 | 0.4 | 12.1
COc1ccc(OC)c(C2NC(=O)NC(C)=C2C(=O)Nc2ccccc2Cl)c1 (centres undefined) | -0.2 | -0.9 | 0.3 | -1.6 | · | ·
CC1(C)CC(=O)c2sc(NC(=O)COc3ccc(Cl)cc3)nc2C1 | -0.1 | 6.4* | 8.1 | 4.0 | 0.1 | 2.9
O=c1c(-c2ccccc2)c(N2CCCc3ccccc32)c1=O | -0.2 | 1.2 | 0.7 | 0.9 | · | ·
CCc1ccc(-n2c(=S)sc3c(=O)n(-c4ccc(C)cc4)c(SCC(=O)Oc4cccc(C(F)(F)F)c4)nc32)cc1 | 0.8 | -1.1 | 10.2 | 9.2 | · | ·
SMILES | FBW7 activator | GPR151 ag | TEAD-YAP inh | MITF primary | GPR151 confirm | GPR119 ag
c1nc(NCc2ccc(CN3CCOCC3)cc2)c2c3c(sc2n1)CCC3 | 0.1 | 6.3* | 32.5* | -0.7 | 0.8 | -6.0
Cc1n[nH]c(=S)n1/N=C/c1ccc(F)cc1 | 0.0 | 5.4* | 9.6 | 2.5 | -1.5 | -15.0
Cn1cccc1/C=N/NC(=O)c1nc(N)n[nH]1 | -0.4 | -1.2 | -14.2 | -3.0 | · | ·
CC1CCCN(c2c(-c3ccc(Cl)cc3)c(=O)c2=O)C1 (centres undefined) | -0.1 | 5.9* | 9.6 | -3.0 | 0.6 | -4.9
O=C(NCc1ccccc1F)c1ccc(N2CCC(NCCc3ccccn3)CC2)cc1 | 0.5 | 0.4 | 5.4 | 8.3 | · | ·
CC1=C(C(=O)CN2CCN(c3ccccc3)CC2)N2C=CC=CC2N1 (centres undefined) | -0.1 | 9.2* | 7.2 | 5.0 | 0.8 | 6.7
c1nc(NCC2CCCO2)c2c3c(sc2n1)CCC3 (centres undefined) | -0.3 | 7.6* | -0.9 | -2.7 | 0.0 | 5.9
O=C(COc1ccccc1[N+](=O)[O-])Nc1cccc(Cl)c1N1CCOCC1 | 0.1 | 5.0* | 13.4 | -1.5 | -0.6 | -2.7
CC(=O)NN1C(=O)c2ccccc2NC1c1ccc(Cl)cc1Cl (centres undefined) | 0.0 | 0.5 | 12.4 | 3.6 | · | ·
CCOC(=O)N1CCC(N2C(=O)c3ccccc3C2Nc2ccc(CC)cc2)CC1 (centres undefined) | -0.1 | 1.1 | -1.4 | -10.2 | · | ·
O=C(COc1ccc(Cl)cc1)N(Cc1cccs1)C1CCS(=O)(=O)C1 (centres undefined) | 0.1 | -0.3 | -1.0 | -3.6 | · | ·
COC(=O)C(CC(C)C)NC(=O)CSC1=NC(=O)C(c2ccccc2)C(=O)N1 (centres undefined) | 0.2 | 5.6* | -0.4 | 5.0 | -0.8 | -16.1
COc1ccc(CN2CCN(C(=O)c3ccccc3)CC2)cc1Br | 0.0 | -1.9 | 6.0 | 46.2 | · | ·
Cc1cc(C)nc(Nc2n[nH]c(COc3ccccc3)n2)n1 | 0.1 | 5.7* | -14.1 | 5.7 | -1.0 | -2.3
Cc1ccc(OCC(=O)Nc2cc(-c3nc4cc(C(C)C)ccc4o3)ccc2Cl)cc1 | -0.4 | -0.8 | 6.0 | -1.1 | · | ·
COc1ccc(C2C(C(=O)N3CCCCCC3)c3ccccc3C(=O)N2C)cc1 (centres undefined) | 0.1 | 0.2 | 5.3 | 6.0 | · | ·
C=CCc1cccc(/C=C/C(=O)c2c(O)cc(C)oc2=O)c1O | -0.1 | 5.9* | -4.6 | -5.8 | -0.5 | 8.5
COc1ccc(Cl)cc1NC(=O)CN(C)S(=O)(=O)c1ccc(Br)cc1 | 0.1 | -0.5 | 0.6 | 10.1 | · | ·
Nc1c(Cl)ncnc1N1CCN(c2ncnc(Cl)c2N)CC1 | -0.1 | 5.4* | -3.4 | -3.4 | 0.3 | 6.7
O=c1cc(CN2CCN(c3cccc(Cl)c3)CC2)occ1OCc1ccccc1 | 0.0 | 6.8* | 3.3 | -1.4 | 0.0 | -3.7
CCC(C)NC(=O)c1ccc2nc(NC(=O)c3ccc([N+](=O)[O-])cc3)sc2c1 (centres undefined) | 0.1 | 8.8* | 3.3 | 12.9 | 0.2 | 0.9
